Measured values as given in PubChem BioAssay (Tox21).
“And” between values parts separate entries of the source, which are not always exact repeats. Equal entries are not always repeated. Inconclusive results are not listed. The source made the active and inactive calls. Calls follow the shape of the full dose curve.

How the values were obtained:
[1] = molecular target: Acetylcholinesterase (Homo sapiens) (UniProt P22303); assay: Acetylcholinesterase (AChE) small molecule antagonists: colormetric cell-based qHTS assay (AID 1347395); also: nearly all actives have a fitted effect of over 30% in size; also: potency is read from the fitted curve at half-maximal effect
Acetylcholinesterase (Homo sapiens), sequence (P22303 whole entry, looked up): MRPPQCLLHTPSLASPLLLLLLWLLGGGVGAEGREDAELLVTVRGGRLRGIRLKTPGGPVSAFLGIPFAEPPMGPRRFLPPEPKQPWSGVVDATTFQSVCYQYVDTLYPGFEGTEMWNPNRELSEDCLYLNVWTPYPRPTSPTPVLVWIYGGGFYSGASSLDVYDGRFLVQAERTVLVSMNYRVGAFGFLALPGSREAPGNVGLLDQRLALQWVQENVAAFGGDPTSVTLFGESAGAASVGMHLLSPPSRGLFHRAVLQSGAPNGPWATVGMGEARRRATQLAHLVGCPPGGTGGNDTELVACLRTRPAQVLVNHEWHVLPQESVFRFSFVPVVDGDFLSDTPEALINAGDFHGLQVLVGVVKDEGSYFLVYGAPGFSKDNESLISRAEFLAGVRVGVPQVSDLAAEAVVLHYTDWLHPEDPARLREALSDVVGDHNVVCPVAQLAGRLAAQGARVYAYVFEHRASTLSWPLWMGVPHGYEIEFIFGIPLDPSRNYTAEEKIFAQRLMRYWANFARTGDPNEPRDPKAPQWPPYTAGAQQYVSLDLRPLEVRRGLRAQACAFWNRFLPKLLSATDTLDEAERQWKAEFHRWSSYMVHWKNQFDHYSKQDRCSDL
Summary of the method: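 In this cell-based qHTS, attached SH-SY5Y cells were treated with test chemicals for 30 min, after which acetylthiocholine hydrolysis was followed by DTNB colour development over 90 min at 37 C.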

[2] = molecular target: Acetylcholinesterase (Homo sapiens) (UniProt P22303); assay: Acetylcholinesterase (AChE) small molecule antagonists: enzyme-based qHTS assay (AID 1347397); conditions: Potency: AChE enzyme activity inhibition; outcome: AChE enzyme activity inhibition; also: nearly all actives have a fitted effect of over 55% in size; also: potency is read from the fitted curve at half-maximal effect
Summary of the method: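 Colorimetric DTNB readout of acetylthiocholine hydrolysis, 10 min at room temperature, after 30 min room-temperature exposure of 50 mU/mL recombinant human enzyme to compound; DMSO vehicle control.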

[3] = molecular target: Acetylcholinesterase (Homo sapiens) (UniProt P22303); assay: Acetylcholinesterase (AChE) small molecule antagonists: fluorescence cell-based qHTS assay (AID 1347398); conditions: Potency: AChE activity; outcome: AChE activity; also: nearly all actives have a fitted effect of over 50% in size; also: potency is read from the fitted curve at half-maximal effect
Summary of the method: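 Cellular AChE activity read as thiocholine from acetylthiocholine hydrolysis, detected by Thiolite Green fluorescence at 490/520 nm after 40 min at room temperature. Compounds were pre-incubated 30 min at 37 C on adherent SH-SY5Y cells.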

[4] = molecular target: Acetylcholinesterase (Homo sapiens) (UniProt P22303); assay: Acetylcholinesterase (AChE) small molecule antagonists: enzyme-based qHTS assay with human liver microsomes (AID 1347399); conditions: Potency: qHTS inhibition; outcome: qHTS inhibition; also: nearly all actives have a fitted effect of over 60% in size
Summary of the method: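 Recombinant human AChE (50 mU/mL in the enzyme mix) and human liver microsomes (0.25 mg/mL final) were preincubated with compound and NADPH (0.25 mg/mL final) for 30 min at 37 C. Acetylthiocholine/DTNB was then added; thiocholine was read colorimetrically after 10 min at room temperature.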
% is scaled to controls: 0 for no effect and ±100 for the full control effect.

Cc1ccc(C(=O)O)cc1
inactive: Potency [1] | Potency [2] | Potency [3] | Potency [4]

C[n+]1ccn(CCO)c1
inactive: Potency [1] | Potency [2] | Potency [3] | Potency [4]

CCCNC(C)C(=O)Nc1ccccc1C (stereo not given)
inactive: Potency [1] | Potency [2] | Potency [3] | Potency [4]

CC(C)CCCCCCN
inactive: Potency [1] | Potency [2] | Potency [3] | Potency [4]

CC(C)CC(C)O (stereo not given)
inactive: Potency [1] | Potency [2] | Potency [3] | Potency [4]

COc1cc([C@H]2Oc3cc([C@H]4Oc5cc(O)cc(O)c5C(=O)[C@@H]4O)ccc3O[C@@H]2CO)ccc1O
inactive: Potency [1] | Potency [2] | Potency [3] | Potency [4]

Cc1cccc(Nc2cc(Cl)nc(SCC(=O)O)n2)c1C
inactive: Potency [1] | Potency [2] | Potency [3] | Potency [4]

O=C(c1ccc(O)c(O)c1)c1ccc(O)cc1O
inactive: Potency [1] | Potency [2] | Potency [3] | Potency [4]

COc1ccc(OC(F)(F)F)cc1CN[C@H]1CCCN[C@H]1c1ccccc1
inactive: Potency [1] | Potency [2] | Potency [3] | Potency [4]

CCN(CC)CCSC(=O)C(c1ccccc1)c1ccccc1
inactive: Potency [1] | Potency [2] | Potency [3] | Potency [4]

C=C1C(C)(C)[C@@]2(Cl)C(Cl)[C@]1(Cl)C(Cl)(Cl)C2(Cl)Cl (stereo not given in full)
inactive: Potency [1] | Potency [2] | Potency [3] | Potency [4]

CCc1oc2ccccc2c1C(=O)c1cc(I)c(O)c(I)c1
inactive: Potency [1] | Potency [2] | Potency [3] | Potency [4]

CCC(=O)c1c(O)cc(O)cc1O
inactive: Potency [1] | Potency [2] | Potency [3] | Potency [4]

Cc1cc(C)cc(N)c1
inactive: Potency [1] | Potency [2] | Potency [3] | Potency [4]

NC(=S)NNC(N)=S
inactive: Potency [1] | Potency [2] | Potency [3] | Potency [4]

O=C(O)c1ccc2cc(O)ccc2c1
inactive: Potency [1] | Potency [2] | Potency [3] | Potency [4]

O=C(Cl)c1c(Cl)cccc1Cl
inactive: Potency [2] | Potency [4]
active: Potency [1] 64 µM | Potency [3] 40.4 µM

O=C(Oc1ccccc1C(=O)O)c1ccccc1O
inactive: Potency [1] | Potency [2] | Potency [3] | Potency [4]

CC12CCC(C1)C(C)(C)C2O (stereo not given)
inactive: Potency [1] | Potency [2] | Potency [3] | Potency [4]

CCCCCCCCCCCC(=O)OCC(C)OC(=O)CCCCC(=O)O (stereo not given)
inactive: Potency [1] | Potency [2] | Potency [3] | Potency [4]

Oc1ccc2c(c1)OCO2
inactive: Potency [1] | Potency [2] | Potency [3] | Potency [4]

CC(C)CC=O
inactive: Potency [1] | Potency [2] | Potency [3] | Potency [4]

CC(C=O)Cc1ccc(C(C)(C)C)cc1 (stereo not given)
inactive: Potency [1] | Potency [2] | Potency [3] | Potency [4]

COC(=O)c1cccc(C(=O)OC)c1
inactive: Potency [1] | Potency [2] | Potency [3] | Potency [4]

c1cc(CCCc2ccncc2)ccn1
inactive: Potency [1] | Potency [2] | Potency [3] | Potency [4]

COC(=O)c1ccc(C=O)cc1
inactive: Potency [1] | Potency [2] | Potency [3] | Potency [4]

CC(C)c1ccc(S(=O)(=O)O)cc1
inactive: Potency [1] | Potency [2] | Potency [3] | Potency [4]

CCCC[O][Al]([O]CCCC)[O]CCCC
inactive: Potency [1] | Potency [2] | Potency [3] | Potency [4]

CN(C)CCCOC1(Cc2ccccc2)CCCCCC1
inactive: Potency [1] | Potency [2] | Potency [3] | Potency [4]

C1CCN(CN2CCCCC2)CC1
inactive: Potency [1] | Potency [2] | Potency [3] | Potency [4]

CC(C)(C)c1ccc(O)c(C(C)(C)C)c1
inactive: Potency [1] | Potency [2] | Potency [3] | Potency [4]

CCCCOC(=O)c1ccccc1
inactive: Potency [1] | Potency [2] | Potency [3] | Potency [4]

Cn1c(=O)c2[nH]c(Br)nc2n(C)c1=O
inactive: Potency [1] | Potency [2] | Potency [3] | Potency [4]

CCN[C@H]1C[C@H](C)S(=O)(=O)c2sc(S(N)(=O)=O)cc21
inactive: Potency [1] | Potency [2] | Potency [3] | Potency [4]

CCCCNC(=O)NCCCC
inactive: Potency [1] | Potency [2] | Potency [3] | Potency [4]

O=C(Nc1ccc(Cl)c(Cl)c1)C1CC1
inactive: Potency [1] | Potency [2] | Potency [3] | Potency [4]

NC(=S)Nc1cccc2ccccc12
inactive: activity, negative = inhibition [1] -0.35% [at 10.5 µM] | activity change, negative = inhibition [2] -0.679% [at 10.5 µM] | activity change, negative = inhibition [3] -3.97% [at 10.5 µM] | activity change, negative = inhibition [4] 0.729% [at 10.5 µM]

CN(C)/N=N/c1nc[nH]c1C(N)=O
inactive: Potency [1] | Potency [2] | Potency [3] | Potency [4]

Nc1ccc(N=Nc2ccc(N)cc2)cc1
inactive: Potency [1] | Potency [2] | Potency [3] | Potency [4]

COc1cccc2c1C(=O)c1c(O)c3c(c(O)c1C2=O)C[C@@](O)(C(=O)CO)C[C@@H]3O[C@H]1C[C@H](N)[C@H](O)[C@H](C)O1
inactive: Potency [2] | Potency [3] | Potency [4]
active: Potency [1] 8.71 µM

O=C(c1ccc(O)cc1)c1ccc(O)cc1O
inactive: Potency [1] | Potency [2] | Potency [3] | Potency [4]

C=CC(=O)Nc1cc2c(Nc3ccc(F)c(Cl)c3)ncnc2cc1OCCCN1CCOCC1
inactive: Potency [1] | Potency [2] | Potency [3] | Potency [4]

NCCN1CCNC1=O
inactive: Potency [1] | Potency [2] | Potency [3] | Potency [4]

Cc1ccc2c(n1)Oc1ccc(C(C)C(=O)OCC(=O)N(C)C)cc1C2 (stereo not given)
active: Potency [1] 15.5 µM and 12.3 µM | Potency [2] 15.5 µM | Potency [3] 4.9 µM
inactive: Potency [4]

COC(=O)c1ccccc1OC
inactive: Potency [1] | Potency [2] | Potency [3] | Potency [4]

CCCOC(C)=O
inactive: Potency [1] | Potency [2] | Potency [3] | Potency [4]

Oc1ccccc1Cc1ccccc1O
inactive: Potency [1] | Potency [2] | Potency [3] | Potency [4]

CCN(CC)CC(=O)Nc1c(C)cccc1C(=O)OC
inactive: Potency [1] | Potency [2] | Potency [3] | Potency [4]

O=CNNC=O
inactive: Potency [1] | Potency [2] | Potency [3] | Potency [4]

CC1(C)[C@@H](O[C@H]2O[C@H](C(=O)O)[C@@H](O)[C@H](O)[C@H]2O[C@@H]2O[C@H](C(=O)O)[C@@H](O)[C@H](O)[C@H]2O)CC[C@]2(C)[C@H]3C(=O)C=C4[C@@H]5C[C@@](C)(C(=O)O)CC[C@]5(C)CC[C@@]4(C)[C@]3(C)CC[C@@H]12
inactive: Potency [1] | Potency [2] | Potency [3] | Potency [4]

O=C(O)c1nc(Cl)c(Cl)c(Cl)c1Cl
inactive: Potency [1] | Potency [2] | Potency [3] | Potency [4]

O=c1c(-c2ccc(O)cc2)coc2cc(O)ccc12
inactive: Potency [1] | Potency [2] | Potency [3] | Potency [4]

CCCCCC#CC(=O)OC
inactive: Potency [1] | Potency [2] | Potency [3] | Potency [4]

CC(C)(C)C(=O)CC(=O)C(C)(C)C
inactive: Potency [1] | Potency [2] | Potency [3] | Potency [4]

CC[C@H](C)[C@@H](C(=O)O)n1sc2ccccc2c1=O
inactive: Potency [1] | Potency [2] | Potency [3] | Potency [4]

CCCCC(CC)COC(=O)CS (stereo not given)
inactive: Potency [1] | Potency [2] | Potency [3] | Potency [4]

COC=O
inactive: activity, negative = inhibition [1] 2.05% [at 10.5 µM] | activity change, negative = inhibition [2] 0.267% [at 10.5 µM] | activity change, negative = inhibition [3] -1.7% [at 10.5 µM] | activity change, negative = inhibition [4] 0.679% [at 10.5 µM]

Nc1ccc([N+](=O)[O-])c(C(F)(F)F)c1
inactive: Potency [1] | Potency [2] | Potency [3] | Potency [4]

O=C(CCc1ccc(O)cc1)c1c(O)cc(O)cc1O
inactive: Potency [1] | Potency [3] | Potency [4]
active: Potency [2] 57.7 µM

O=Nc1ccc(O)cc1
inactive: Potency [1] | Potency [2] | Potency [3] | Potency [4]
